PubChem BioAssay (NCI)
This is part of a sample that, as a whole, favours compounds with a hit. Of some 83,000 tested, about 20% had one in any assay.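 Treatment: one concentration, 48 hours, 96-well format. Scoring: percent growth, with anything below 10 considered active.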 Unmarked numbers belong to inactive results. The source made the active and inactive calls.

Key:
Assay in all cases: NCI-60 one-dose screen, 48 h (100 = growth as untreated, 0 = no growth, -100 = all killed)
Conditions in all cases: 10 µM unless noted
SK-MEL-2 melanoma = tested on: SK-MEL-2 melanoma
EKVX NSCLC = tested on: EKVX NSCLC
SN12C renal = tested on: SN12C renal
UO-31 renal = tested on: UO-31 renal
TK-10 renal = tested on: TK-10 renal
ACHN renal = tested on: ACHN renal
CAKI-1 renal = tested on: CAKI-1 renal
A498 renal = tested on: A498 renal
CCRF-CEM leukemia = tested on: CCRF-CEM leukemia
MOLT-4 leukemia = tested on: MOLT-4 leukemia

| Structure (SMILES) | growth (SK-MEL-2 melanoma) | growth (EKVX NSCLC) | growth (SN12C renal) | growth (UO-31 renal) | growth (TK-10 renal) | growth (ACHN renal) | growth (CAKI-1 renal) | growth (A498 renal) | growth (CCRF-CEM leukemia) | growth (MOLT-4 leukemia) |
| --- | --- | --- | --- | --- | --- | --- | --- | --- | --- | --- |
| COc1ccc(-c2cc(C(=O)N3N=C(c4ccc(N)cc4)CC3c3ccc(Cl)cc3)c3ccccc3n2)cc1 (stereo not given) | 20.1% | 41% | 41% | 45.3% | 35.6% | 43.6% | 28.3% | -1.93% (active) | 16.5% | 20.5% |
| COc1ccc(C/C(C)=C(\c2ccc(O)cc2)c2ccc(OCCN3CCCCC3)cc2)cc1 | 114% | 90.1% | 89.9% | 56.6% | 85.2% | 93.1% | 104% | 110% | 54.4% | 38.4% |
| Fc1cccc(-c2nc(-c3c[nH]c4ncccc34)cs2)c1 | 117% [100 µM] | 28.6% [100 µM] | 62.7% [100 µM] | 61.1% [100 µM] | 18% [100 µM] | 22% [100 µM] | -11.1% [100 µM] (active) | 76.6% [100 µM] | 72% [100 µM] | 71.8% [100 µM] |
| CCN(CC)CCOc1ccc(/C(=C(\C)Cc2ccc(OC)cc2)c2ccc(OC(=O)NCc3ccccc3)cc2)cc1 | 69.1% | 73% | 74.7% | 46.3% | 71.4% | 81.4% | 69.3% | 84.8% | 23.1% | 1.91% (active) |
| COc1ccc(Oc2ccc(/C=C/C(=O)c3cc4ccccc4oc3=O)cc2)cc1 | 102% | 94.5% | 86.1% | 48% | 147% | 91.3% | 74.8% | 121% | 28.1% | 57.9% |
| CCN(CC)c1ccc(-c2cc(-c3cc(OC)c(OC)c(OC)c3)nc(N3CCC(O)CC3)c2C#N)cc1 | -66.6% (active) | 18.6% | 13.5% | -43.9% (active) | 3.06% (active) | 7.6% (active) | -31.7% (active) | 29% | 16.4% | 2.73% (active) |
| Cc1ccc2c(c1)=C/C(=C\c1cc(-c3ccccc3)[nH]c1O)C(=O)N=2 | 3.31% (active) | 52% | 42.5% | 55.4% | 68.3% | 65.6% | 42.3% | 24.7% | 20% | 18.8% |
| C=C(c1ccc(C(=O)O)c(F)c1)c1cc2c(cc1C)C(C)(C)CCC2(C)C | 89.4% | 75.6% | 85.4% | 92.6% | 102% | 79% | 81.4% | 95.8% | 86.8% | 82.4% |
| CC(C)CCC[C@@H](C)[C@H]1CC[C@H]2[C@@H]3CC=C4c5sc(Nc6cc(C(F)(F)F)cc(C(F)(F)F)c6)nc5CC[C@]4(C)[C@H]3CC[C@]12C | 124% | 97% | 92.3% | 73.4% | 119% | 106% | 85.6% | 123% | 107% | 103% |
| O=S(O)c1cc(Cl)cc(Cl)c1OCc1ccccc1 | 105% | 99.1% | 98.4% | 90.3% | 101% | 110% | 99% | 80% | 102% | 101% |
| c1cc(OCCN2CCCCC2)ccc1CNc1ccc2nc(CCC3CCCCC3)[nH]c2c1 | -11.3% (active) | 75.8% | 64.4% | -30.4% (active) | 80.1% | 45.4% | -28.5% (active) | 10.5% | 5.76% (active) | 7.66% (active) |
| Cc1sc2nc(NCCN)[nH]c(=O)c2c1C | 103% | 89.6% | 90% | 91.4% | 96.9% | 91.2% | 100% | 91.8% | 117% | 106% |
| COc1ccc2c(c1)oc1c(C)c3c(c(C)c12)C(=O)N(CCOS(C)(=O)=O)C3=O | 101% | 107% | 94% | 88.2% | 124% | 97.1% | 95.4% | 129% | 100% | 94.7% |
| CCC(C)(C)c1ccc(Nc2ccc(Nc3ccc(C(C)(C)CC)cc3)cc2)cc1 | 95.9% | 98.6% | 96.7% | 62.5% | 103% | 97% | 71% | 121% | 87.9% | 76% |
| N#CC1=C(N)Oc2c(sc3c(F)cccc23)C1c1ccc([N+](=O)[O-])cc1 (stereo not given) | -42.2% (active) | -2.24% (active) | -79% (active) | -26.4% (active) | -7.94% (active) | -2.28% (active) | 0.858% (active) | -36.3% (active) | 3.46% (active) | -1.93% (active) |
| Nc1ccc(-c2ccncc2)cc1NC(=O)N1CCCC1 | 87.9% | 104% | 100% | 88.7% | 85.2% | 108% | 95% | 76.8% | 88.1% | 87% |
| O=C(Nc1cc(Cl)cc(Cl)c1)Oc1c(Cl)c(Cl)c(Cl)c(Cl)c1Cl | 64% | 64.2% | 71.2% | 58.4% | 113% | 65.8% | 68.1% | 19.6% | 47.7% | 63.5% |
| CCOC(=O)C1=C(CCl)N(C)C(=O)NC1c1ccc2c(c1)OCO2 (stereo not given) | 58.8% | 71.9% | 58.6% | 69.5% | 45.2% | 49.5% | 36.7% | 55.8% | 12% | 53.2% |
| CCn1cc(C(=O)N/N=C/c2cccc(F)c2)c(=O)c2cc(F)c(N3CCNC(C)C3)c(F)c21 (stereo not given) | 104% | 50.7% | -4.46% (active) | 20.6% | 101% | 74.4% | 66.7% | 99.2% | -47% (active) | -26% (active) |
| COC(=O)[C@]1(C)CCC[C@]2(C)[C@H]3C[C@@H]4[C@H]5[C@@H]6CC/C(=N\OCC/C(N)=N/O)[C@H]5[C@@]3(CC[C@H]21)CC4(C(C)C)O6 | 85.8% | 62.5% | 63.4% | 50.1% | 84.9% | 68.4% | 65.1% | 82.4% | 18.9% | 28% |
| CC(=O)Nc1sc2c(c1-c1nc3ccccc3s1)CNC2 | 23.2% | 30.6% | 27.9% | 6.46% (active) | 29% | 9.91% (active) | 23.8% | 36.6% | 22.6% | 10.4% |
| COc1cc(/C=C/c2cn[nH]c2-c2ccc(C)cc2)cc(OC)c1OC | 2.13% (active) | 47.8% | 51.2% | 45.9% | 66% | 49.4% | 32.6% | 33.8% | 24.8% | 22.8% |
| CCCCCCCCCCCCCCCCCCOc1ccccc1CC(=O)NCC[N+](C)(C)C | 68.8% | 89.3% | 23.5% | 80.2% | -21.4% (active) | 78.3% | 18.7% | 65.6% | -5.38% (active) | 17.1% |
| CCOC(=O)c1c(C)nc2ccccc2c1/C=C/c1ccc(F)cc1 | 75.2% | 60.3% | 77.1% | 62.8% | 82.3% | 75.5% | 67.7% | 75.4% | 67.8% | 42.8% |
| CN(C)c1ccc(/C=C2\C=C(c3nc4ccccc4s3)OC2=O)cc1 | 107% | 94% | 97.1% | 73.4% | 118% | 92.2% | 76% | 112% | 99% | 94.8% |
| ClCCn1cnc2c(SCc3ccccc3)ncnc21 | 120% | 77.2% | 57.5% | 65.2% | 83.5% | 49.4% | 3.9% (active) | 81.6% | 62.8% | 45.8% |
